Source: PubChem BioAssay
Shown are actives, neighbours in structure and some others; about 2% of the full set was active somewhere.
STK33 inh: STK33 kinase inhibitors, primary screen, biochemical, luminescence, ADP-Glo, MBP substrate. inhibition, % at 12.5 µM. actives 0.44% (n = 27,000). AID 2322, 2010; in the data active means inhibition above about 20%
ID4 binder: binders of human ID4 protein, primary screen, biochemical, small molecule microarray, single point; calls only; Flag-ID4 binding, fluorescence F/B; actives 1.2% (n = 31,000); AID 624137, 2012; DNA-binding protein inhibitor ID-4 (Homo sapiens), P47928; call rule not given here;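 further: a binder raises fluorescence above local background on the spot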
Target sequence (P47928 whole entry, looked up): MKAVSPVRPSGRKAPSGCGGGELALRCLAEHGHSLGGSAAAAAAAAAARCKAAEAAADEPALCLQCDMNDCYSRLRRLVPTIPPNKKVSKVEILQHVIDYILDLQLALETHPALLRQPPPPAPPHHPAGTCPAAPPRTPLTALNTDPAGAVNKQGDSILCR
p53 PUMA act: mutant p53 pathway re-activators, primary screen, cell-based, SW480, luciferase, single point, HTS; activation, % at 9.98 µM; SW480 PUMA-promoter luciferase, p53 mutant reactivation; actives 1.5% (n = 28,000); in the data active means activation above about 52%
Of the large screens only hits and unclear results are named; the others gave an inactive call.

C=C1C(=O)OC2CC(C)C3(/C=C/C(C)=O)OC3CC12 (configuration not stated)	none (no result: p53 PUMA act)
Cc1cc(NC(=O)C(=O)NCCCN2CCOCC2)ccc1Br	none
O=C(NCCc1c[nH]c2ccccc12)Nc1cccc2ccccc12	none
Cc1ccc2nc(-c3ccccn3)cc(C(=O)Nc3ccc(S(=O)(=O)N4CCOCC4)cc3)c2c1	ID4 binder active
CN1/C(=C\C=C2\C(=O)Oc3ccccc3C2=O)C(C)(C)c2ccccc21	p53 PUMA act 105 (no result: STK33 inh)
Cc1ccnc(NC(c2ccc([N+](=O)[O-])cc2)c2ccc3ccc(C)nc3c2O)c1 (configuration not stated)	none
Cc1cc(C)c(C)c(OCC(=O)NCc2ccccn2)c1	none
N#CCC(=O)Cc1ccccc1[N+](=O)[O-]	none
COc1ccc([Si](C)(C)[C@H]2[C@H](CCO)O[C@@]3(C(=O)N(Cc4ccc(N5CCOC5=O)cc4)c4ccccc43)[C@@H]2C)cc1	STK33 inh inconclusive (no result: p53 PUMA act)
Cc1ccc2nc(-c3ccc(NC(=O)COc4ccc([N+](=O)[O-])cc4)cc3)sc2c1	p53 PUMA act 70
COc1ccc([C@@H]2CC(=O)c3c(O)cc(O)cc3O2)cc1O	none (no result: ID4 binder)
COC(=O)C1=C2C(=O)c3c(O)cc(CO)cc3OC2C(O)C=C1 (configuration not stated)	none (no result: ID4 binder)
O=c1[nH]c2ccc(Cl)cc2c2oc(-c3ccccc3)nc12	none (no result: ID4 binder, p53 PUMA act)
Cc1ccc2nc(-c3cccc(NC(=O)COc4ccc([N+](=O)[O-])cc4)c3)oc2c1	p53 PUMA act 72
O=c1cc(-c2ccc(O[C@@H]3O[C@H](CO)[C@@H](O)[C@H](O)[C@H]3O)cc2)oc2cc(O)cc(O)c12	STK33 inh 50 (no result: p53 PUMA act)
C[C@H]1CN([C@@H](C)CO)C(=O)c2cccc(N(C)C)c2O[C@@H]1CN(C)S(=O)(=O)c1ccc(Cl)cc1	ID4 binder active (no result: STK33 inh)
CCc1c(C#N)c(SCC(=O)c2c(C)[nH]c3ccccc23)nc2c1C(=O)CC(C)(C)C2	none
CCCn1nnnc1NC(=O)COc1ccc(Cl)c(C)c1	none
O=C(O)CSc1c[nH]c2ccccc12	none
CC(C)(C)c1ccc(OCC(=O)Nc2ncn[nH]2)c(Br)c1	none
O=S(=O)(N[C@@H]1CCCN(Cc2ccc(OCCO)cc2)C1)c1ccc2ccccc2c1	none (no result: STK33 inh, p53 PUMA act)
COc1ccc([Si](C)(C)[C@@H]2[C@@H](CCn3cc(CCO)nn3)O[C@]3(C(=O)N(Cc4ccc(N5CCOC5=O)cc4)c4ccccc43)[C@H]2C)cc1	STK33 inh 24 (no result: p53 PUMA act)
O=C(CSc1nnc(-c2ccc(Br)cc2)o1)Nc1cc(C(F)(F)F)ccc1Cl	none
Cc1cc(OCC(=O)Nc2ncn[nH]2)ccc1Cl	p53 PUMA act 78
O=C(Cn1c(NCCO)nc2ccccc21)c1cccc([N+](=O)[O-])c1	none
CN(C)CCCn1cc(C2=C(c3c[nH]c4ccccc34)C(=O)NC2=O)c2ccccc21	STK33 inh 114 (no result: p53 PUMA act)
C[C@@H]1CN([C@@H](C)CO)C(=O)c2cccc(N(C)C)c2O[C@H]1CN(C)S(=O)(=O)c1ccc(Cl)cc1	none (no result: STK33 inh)
COc1cc(/C=C/c2ccc(OC)cc2OC)cc(OC)c1	p53 PUMA act 121 (no result: STK33 inh)
C[C@@H]1O[C@@H](O[C@H]2[C@H](O)[C@@H](O[C@@H]3O[C@H](CO)[C@@H](O)[C@H](O[C@@H]4O[C@H](CO)[C@@H](O)[C@H](O)[C@H]4O)[C@H]3O)[C@H](O[C@H]3CC[C@@]4(C)C(=CC[C@@H]5C4CC[C@@]4(C)C5C[C@@H]5O[C@]6(CC[C@@](C)(CO[C@@H]7O[C@H](CO)[C@@H](O)[C@H](O)[C@H]7O)O6)[C@@H](C)[C@@H]54)C3)O[C@@H]2CO)[C@H](O)[C@H](O)[C@H]1O (some centres not stated)	none (no result: ID4 binder, p53 PUMA act)
COc1cccc2cc(-c3nnc(SCC(=O)Nc4cccc(Br)c4)n3C)oc12	none
O=C(CC1NC(=O)NC1=O)Nc1ccc(F)cc1 (configuration not stated)	none
CC(=O)c1c(O)cc(O[C@@H]2O[C@H](CO)[C@@H](O)[C@H](O)[C@H]2O)cc1O	none (no result: ID4 binder)
O=S(=O)(N[C@@H]1CCCN(Cc2ccc(OCCO)cc2)C1)c1cccc2cccnc12	ID4 binder active (no result: p53 PUMA act)
C[C@H](CO)N1C[C@H](C)[C@H](CN(C)Cc2cccc(C(=O)O)c2)Oc2cc(C3=CCCC3)ccc2S1(=O)=O	none (no result: STK33 inh)
COc1ccc(NC(=O)CNC(=O)c2ccco2)cc1	none
COc1cc(/C=C2\Oc3cc(O)cc(O)c3C2=O)cc(OC)c1O	STK33 inh 88 (no result: ID4 binder, p53 PUMA act)
N#Cc1cc[n+](CC(=O)c2ccc(NC(=O)c3ccccc3)cc2)cc1	none (no result: ID4 binder, p53 PUMA act)
C[C@H](CO)N1C[C@H](C)[C@H](CN(C)C(=O)Nc2ccc3c(c2)OCO3)Oc2c(NC(=O)Nc3ccc4c(c3)OCO4)cccc2C1=O	none (no result: STK33 inh, ID4 binder)
C[C@@H]1CCC2C(C)(C)[C@H](O)CC[C@]2(C)[C@@]12Cc1c(O)cc3c(c1O2)CNC3=O (some centres not stated)	none (no result: ID4 binder)
Cc1csc(SCC(=O)Nc2ccc3c(c2)OCCO3)n1	p53 PUMA act 61
Cc1cc(=O)oc2cc(OC(C)C(=O)Nc3sc4c(c3C#N)CCCC4)ccc12 (configuration not stated)	none
COc1ccc(/C=C/c2cc(O)cc(O[C@@H]3O[C@H](CO)[C@@H](O)[C@H](O)[C@H]3O)c2)cc1	p53 PUMA act 64
N#Cc1c(-c2ccc(Cl)cc2)[nH]c(SCc2ccccc2)nc1=S	none (no result: ID4 binder, p53 PUMA act)
COC(=O)c1cn(CC(N)=O)c2ccccc12	none
O=c1c(O)c(-c2ccccc2)oc2cc(O)cc(O)c12	none (no result: ID4 binder)
C=CCNC(=O)[C@H]1[C@@H]2C(=O)O[C@@H](c3ccccc3)[C@@H](c3ccccc3)N2[C@@H](c2ccc(O)cc2)[C@]12C(=O)Nc1ccc(C#CC3(O)CCCCCC3)cc12	none (no result: ID4 binder, p53 PUMA act)
COc1ccc(N2C(=O)CC(SCC(=O)Nc3ccc(C)c(C)c3)C2=O)cc1 (configuration not stated)	none
O=C(COc1ccc([N+](=O)[O-])cc1)Nc1ccc2oc(-c3cccc(Cl)c3)nc2c1	none
Cc1cc2nn(-c3cccc4ccccc34)nc2cc1NC(=O)COc1ccc([N+](=O)[O-])cc1	none
CCc1cc(C)cc(OCCn2cc(C=C3C(=O)NC(=O)NC3=O)c3ccccc32)c1	none (no result: ID4 binder, p53 PUMA act)
OCc1c[nH]c2ccccc12	none
NC(=O)CCCc1c[nH]c2ccccc12	p53 PUMA act 79
C[C@@H]1CN([C@@H](C)CO)S(=O)(=O)c2ccc(C3=CCCC3)cc2O[C@@H]1CN(C)Cc1cccc(C(=O)O)c1	ID4 binder active (no result: STK33 inh)
Cc1cc(OCC(=O)NCc2ccccn2)c(C)cc1Br	p53 PUMA act 119
Cc1sc2nc(SCC(=O)c3ccc4c(c3)OCCO4)n(-c3ccccc3)c(=O)c2c1C	none
NC(=O)CSc1nnc(SCc2cccc3ccccc23)s1	none
OC[C@H]1O[C@@H](OC(CCCCc2ccc(O)cc2)CCc2ccc(O)cc2)[C@H](O)[C@@H](O)[C@@H]1O (some centres not stated)	none
C[C@H]1CN([C@@H](C)CO)S(=O)(=O)c2ccc(-c3cccc(C(=O)N(C)C)c3)cc2O[C@@H]1CN(C)Cc1ccc2c(c1)OCO2	ID4 binder active (no result: STK33 inh)
COc1ccc(CN(C)C[C@@H]2Oc3c(NC(=O)Nc4ccc5c(c4)OCO5)cccc3C(=O)N([C@@H](C)CO)C[C@H]2C)cc1	none (no result: STK33 inh)
